Assay in all cases: NCI-60 one-dose screen, 48 h (100 = growth as untreated, 0 = no growth, -100 = all killed)
What all share (settings): 10 µM

For test [1], the system named is T-47D breast.
Test [2] concerns BT-549 breast.
Test [3] concerns MDA-MB-435 melanoma.
Test [4] has as its system SW-620 colon.
Test [5] has as its system MCF7 breast.
Test [6] has as its system HCT-116 colon.
Test [7] relates to HCC-2998 colon.
The subject of test [8] is KM12 colon.

Compounds without any hit were thinned out: in the full panel of roughly 83,000, 20% have a hit.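 Plates (96-well) were seeded with cells, treated with compound at one concentration, and incubated for 48 hours before percent growth was determined.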 A number with no mark means an inactive call. Calls of active or inactive are those of the source. The calls were made as follows: active = growth percent below 10; inactive = the rest.

In the case of `Cc1cc(=O)n2nnc3cc(Cl)c(Cl)cc3n12`, the growth in test [1] was 76.3%; in test [2], 114%; in test [3], 103%; in test [4] it was 23.4%; in test [5], 96.3%; in test [6] it was 91.8%. Besides, the growth in test [7] is 108%; in test [8] it was 109%.

Turning to `COc1ccc2c(c1)C(=O)/C(=C/c1ccc([N+](=O)[O-])o1)O2`, the growth was -46.9% (active) in test [1]; -49.9% (active) in test [2]; -72.5% (active) in test [3]; -60.4% (active) in test [4]; -18.7% (active) in test [5]; -44.9% (active) in test [6]. The values for the growth in test [7] and in test [8] were -78.5% (active) and -80.3% (active), respectively.

For `O=C(Nc1ccc(NS(=O)(=O)c2ccc(F)cc2)cc1)C12CC3CC(CC(C3)C1)C2`, the growth in test [1] is 76.2%; in test [2], 93.8%; in test [3], 95.9%; in test [4] it was 99.4%; in test [5] it was 78%; in test [6] it was 97.8%. Also, the growth was 96.4% in test [7] and 99.4% in test [8].

On to `COc1cc2c3c(n([C@H]4CCOC4)c(=O)c2cc1OC)-c1cc2c(cc1C3=O)OCO2`, for which the growth in test [1] was 11.8%; in test [2], 48.2%; in test [3], 59.3%; in test [4], 46.2%; in test [5] it was 14.2%; in test [6], 31%. For the same molecule, the growth was 70.5% in test [7] and 57.1% in test [8].

For the molecule `CC(C)(O)CCl`, the growth was 116% in test [1]; 116% in test [2]; 102% in test [3]; 99.5% in test [4]; 100% in test [5]; 110% in test [6]. Also, the growth in test [7] was 109%; in test [8] it was 107%.

For `CN(C)c1ncnc2c1nnn2C1OC(CO)C(O)C1O` (stereo not drawn), the growth is 10.5% in test [1]; 46.1% in test [2]; 8.72% (active) in test [3]; 19.1% in test [4]; 6.74% (active) in test [5]; 17.2% in test [6]. Moreover, the values for the growth in test [7] and in test [8] were 8.01% (active) and 13.7%, respectively.

Consider `CC[C@@H](C(=O)[C@H](C)[C@H](O)[C@@H](C)[C@H]1O[C@H]([C@@H](CC)C(=O)O)CC[C@H]1C)C1O[C@]2(C=C[C@@H](O)[C@]3(CC[C@@](C)([C@H]4CC[C@](O)(CC)[C@H](C)O4)O3)O2)[C@H](C)C[C@@H]1C` (stereo partly drawn), for which the growth was 25.5% in test [1]; 6.06% (active) in test [2]; -16.3% (active) in test [3]; 24% in test [4]; 3.7% (active) in test [5]; 22.2% in test [6]. Further, the values for the growth in test [7] and in test [8] were 8.29% (active) and 24.5%, respectively.

Consider `Cc1ccc(-n2c(C)nn3c(=O)c4c5c(sc4nc23)CN(C)CC5)cc1`, for which the growth in test [1] is 81.3%; in test [2], 97.6%; in test [3], 102%; in test [4], 104%; in test [5], 92.3%; in test [6] it was 93.5%. The values for the growth in test [7] and in test [8] were 97.2% and 96%, respectively.

In the case of `O=C(Nc1nc(-c2ccccc2)nc2c1sc(=S)n2-c1ccccc1)C(F)(F)F`, the growth in test [1] is 71.1%; in test [2], 98.9%; in test [3], 99.8%; in test [4] it was 103%; in test [5], 87%; in test [6], 78.8%. Also, the results for the growth in test [7] and in test [8] were 123% and 91.3%, respectively.

With `C/C=C/C1=CN2C(=O)c3cc(OC4OC(C)C(NC)C(C)(O)C4O)c(C)c(O)c3N=C[C@@H]2C1` (stereo partly drawn), the growth was -8.27% (active) in test [1]; -34.4% (active) in test [2]; -77% (active) in test [3]; -14.9% (active) in test [4]; 0.963% (active) in test [5]; 1.59% (active) in test [6]. For the same molecule, the figures for the growth in test [7] and in test [8] were -56.7% (active) and -60.7% (active), respectively.

Take `C(=N\Nc1ncnc2sc3c(c12)CCNC3)/c1cccc2ccccc12`: the growth in test [1] was 103%; in test [2], 92.5%; in test [3], 97.7%; in test [4], 2.91% (active); in test [5] it was 37.8%; in test [6] it was 8.77% (active). Also, the growth is 92.6% in test [7] and 82.4% in test [8].

With `Cc1ccc(C(=O)C2C(=O)C3CCC2C3)cc1` (stereo not drawn), the growth in test [1] is 108%; in test [2], 105%; in test [3], 100%; in test [4] it was 104%; in test [5], 97.5%; in test [6], 108%. Besides, the values for the growth in test [7] and in test [8] were 106% and 107%, respectively.

Take `Cc1cc(=O)n2nnc3cc(C(F)(F)F)ccc3n12`: the growth in test [1] was 116%; in test [2], 127%; in test [3] it was 99.4%; in test [4], 118%; in test [5], 120%; in test [6], 103%. Further, the figures for the growth in test [7] and in test [8] were 104% and 105%, respectively.

With `O=C(Nc1cccc2c1CCCC2)c1cc2ccccc2cc1O`, the growth in test [1] was 32.4%; in test [2], 27.4%; in test [3], 41.8%; in test [4] it was 51.4%; in test [5], 62.6%; in test [6] it was 6.56% (active). In addition, the growth was 59.1% in test [7] and 49.9% in test [8].

On to `Nc1ccccc1NC(=O)c1ccc(CCCC(=O)Nc2ccc(C3CC3N)cc2)cc1` (stereo not drawn), for which the growth in test [1] is 7.85% (active); in test [2] it was 47.4%; in test [3], 18%; in test [4], 14.9%; in test [5], 17.7%; in test [6] it was 8.68% (active). In addition, the growth in test [7] was 19.5%; in test [8] it was 45.2%.

Take `NC(N)=N/N=C(\N=Nc1ccccc1)c1ccc(Cl)cc1`: the growth was 20.4% in test [1]; 67.2% in test [2]; 5.69% (active) in test [3]; 12.7% in test [4]; 23.8% in test [5]; 15% in test [6]. The growth was 11% in test [7] and 20.8% in test [8].

The values above are taken from PubChem BioAssay (NCI).
